An excerpt weighted towards active compounds, which were near 11% of everything screened.
ALDH1A1 inh: qHTS Assay for Inhibitors of Aldehyde Dehydrogenase 1 (ALDH1A1); Aldehyde dehydrogenase 1A1 (Homo sapiens), P00352; Purified ALDH1A1, NADH fluorescence, propionaldehyde substrate; Potency, µM (top dose mostly 75.3 µM), for inactives: at the highest dose activity, negative = inhibition, most hits filed as inhibitors; 220,000 compounds, 7.3% hits;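 note: potency is the fitted concentration of half-maximal effect; plate controls were no enzyme wells and a reference inhibitor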
Target sequence (P00352 whole entry, looked up): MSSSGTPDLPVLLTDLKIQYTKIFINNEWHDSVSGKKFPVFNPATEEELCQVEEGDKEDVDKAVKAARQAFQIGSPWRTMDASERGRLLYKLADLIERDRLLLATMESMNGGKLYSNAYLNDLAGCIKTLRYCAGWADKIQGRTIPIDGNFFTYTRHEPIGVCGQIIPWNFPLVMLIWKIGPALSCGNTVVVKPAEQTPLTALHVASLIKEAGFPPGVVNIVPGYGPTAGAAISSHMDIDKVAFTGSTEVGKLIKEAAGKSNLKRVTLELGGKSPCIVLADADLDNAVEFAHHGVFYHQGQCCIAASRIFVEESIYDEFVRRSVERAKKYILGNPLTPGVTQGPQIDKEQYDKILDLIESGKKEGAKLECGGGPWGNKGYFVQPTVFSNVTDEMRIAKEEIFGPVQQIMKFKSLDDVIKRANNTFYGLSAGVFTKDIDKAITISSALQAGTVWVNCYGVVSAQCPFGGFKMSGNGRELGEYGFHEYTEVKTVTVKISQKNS
PNC inhibitor: High Content Assay for Compounds that inhibit the Assembly of the Perinucleolar Compartment | PC3M PTB-GFP, PNC prevalence imaging, 16 h; stronger effect = lower value | activity change (PNC), negative = inhibition, % at 10 µM | 140,000 compounds, 3.1% hits | AID 2417, 2010;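 active = readout at or below -70, meaning at least 70% loss of cells showing the perinucleolar compartment, a nuclear body marking cancer cells; inconclusive = readout between -30 and a set limit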;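 note: plate controls were DMSO wells for no effect and camptothecin positive control wells for full effect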
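PC3M cells stably expressing PTB-GFP, 750–1000 cells/well, treated 16 h at 37 °C with compound (23 nl of library stock), in duplicate. After paraformaldehyde fixation and Hoechst stain, imaged at 20x; PNC prevalence scored by image analysis.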
HPGD block: qHTS Assay for Inhibitors of HPGD (15-Hydroxyprostaglandin Dehydrogenase); 15-hydroxyprostaglandin dehydrogenase [NAD(+)] (Homo sapiens), P15428; purified HPGD, NADH fluorescence kinetic, PGE2 substrate; Potency, µM, for the others: at the highest dose activity change, negative = inhibition, actives largely listed as inhibitors; 150,000 compounds, 4.3% hits; AID 894, 2007; note: potency is the fitted concentration of half-maximal effect
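NADH formation kinetics: reaction with 30 uM PGE2 and 1 mM NAD+ (final), 20 nM enzyme, Tris-HCl pH 8 with Tween 20, after 15 min compound preincubation at room temperature. Fluorescence change, last versus first of five reads.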
An asterisk follows results filed as active; ? = inconclusive; . = no result given; [ ] = another dose, or the depositor's remark. Unless noted, calls come from the whole dose curve; as a rule, active = well fitted inhibition curve with a large enough effect (not every such curve was filed as active); inconclusive = small, poorly fitted or top-dose-only effect, or another doubt; inactive = no such curve, though single readings can be large or run the other way. Unless noted, % is set by controls: 0 for no effect and ±100 for the full control effect.

SMILES	ALDH1A1 inh	PNC inhibitor	HPGD block
COCCCn1c(SCC(=O)Nc2cccc(C(=O)OC)c2)nnc1-c1ccncc1	11.7%	?	.
CC1CCC(NC(=O)c2ccc(NC(=O)c3ccc(=O)[nH]c3)cc2)CC1 (configuration not stated)	7.0%	70.2	-13.2%
Cc1nn(Cc2ccc(Cl)cc2)c(C)c1NC(=O)c1ccc([N+](=O)[O-])cc1	3.9%	-83.9*	.
CCCn1c(SCC(=O)Nc2ccc(OCC)cc2)nnc1C(C)C	-6.7%	188.5	-18.6%
C[C@@H](C(=O)NCc1ccc(C(F)(F)F)nc1)[C@H]1C[C@]1(C)[C@H](NC(=O)OCc1ccccc1)c1ccccc1	?	.	-10.6%
CC1(C)CC(NC(=O)C23CCC(C)(C(=O)C2)C3(C)C)CC(C)(C)N1 (configuration not stated)	-0.7%	?	-3.7%
O=C(NCc1ccco1)C1CC(=O)N(c2ccc(Cl)cc2)C1 (configuration not stated)	-8.0%	.	.
O=C(O)CC(NC(=O)Cc1ccc(Cl)cc1)c1ccco1 (configuration not stated)	8.9%	.	.
N/C(=N\OC(=O)COc1ccc([N+](=O)[O-])cc1)c1ccncc1	7.9%	.	.
CCNC(=S)Nc1cc(OCC)c(NC(=O)c2ccco2)cc1OCC	?	?	-21.1%
CC(NC(=O)C(C(=O)c1cccc([N+](=O)[O-])c1)n1cc(Cl)ccc1=O)c1ccccc1 (configuration not stated)	2.1%	35.5	-1.6%
COc1cc(/C=C(\C#N)c2ccccn2)ccc1OCc1ccc(Cl)cc1	141.1%	-15.6	.
Cc1nnc(SCC2=C(C(=O)O)N3C(=O)[C@@H](NC(=O)Cn4cnnn4)[C@@H]3SC2)s1	4.7%[20.9 µM]	.	-8.8%
Cc1cc(C(=O)NNC2CC(=O)N(c3ccc4ccccc4c3)C2=O)c(C)o1 (configuration not stated)	-8.3%	.	.
O=C(c1cc2ccccc2c(=O)o1)N1CCCc2ccccc21	4.47µM*	-28.7	-5.4%
O=S1(=O)OC(c2ccc(O)cc2)(c2ccc(O)cc2)c2ccccc21	13.5%[13.5 µM]	.	-0.3%
CC(=O)c1ccc(N=Nc2ccc(C)cc2)cc1	10.6%	.	.
CCc1ccccc1N(CC)C(=O)CCc1nc(-c2ccc(C)cc2)no1	0.8%	-24.3	25.1µM*
O=S(=O)(CCSc1nc2ccccc2o1)c1nc2ccccc2s1	0.282µM*	?	-3.0%
c1ccc2c(c1)c1ccccc1n2Cn1c2ccccc2c2ccccc21	-6.9%[13.5 µM]	.	-13.4%
O=C(O)c1cccc(Oc2ccccc2[N+](=O)[O-])c1	-0.3%	-116.4*	-10.7%
c1ccc(SC(Sc2ccccc2)c2ccc3c(c2)OCO3)cc1	0.5%[13.5 µM]	.	-1.7%
CC(C)CCNC(=O)CNC(=S)N(Cc1ccccc1)Cc1cccnc1	?	-9.3	-14.1%
C=CCNC(=O)CCCc1ccccc1	9.2%	27.1	-20.7%
CNS(=O)(=O)c1cccc(C(=O)Nc2cccnc2)c1	7.4%	8.2	-11.1%
SMILES	ALDH1A1 inh	PNC inhibitor	HPGD block
O=[N+]([O-])c1ccc(N2CCN(C(=S)Nc3ccc(F)cc3F)CC2)cc1	11.2µM*	.	.
COc1ccccc1-n1cnc2cc(C(=O)NC3CCCC3)ccc21	3.2%	10.1	15.8µM*
CC(C)CNS(=O)(=O)c1ccc(NC(=O)Cn2nc(-c3ccc(F)cc3)ccc2=O)cc1	4.8%	43.3	7.94µM*
COc1ccc(CCC(=O)NCCCNC(=O)CCc2ccc(OC)cc2)cc1	-0.9%	12.1	-8.3%
Cc1ccc(C)c(SCC(=O)OC/C(O)=C(\C#N)c2nc3ccccc3[nH]2)c1	6.3%	.	.
O=C(CN1CCN(c2ncccn2)CC1)Nc1ccccc1-n1cccc1	14.1µM*	84.2	-13.6%
CCCCCC/C=C1\CC(C(=O)OCC)Oc2ccccc21 (configuration not stated) (tested in a mixture with another compound)	3.6%	.	-12.4%
CCOC(=O)C1CCN(C(=O)COc2ccc(N(C)S(=O)(=O)c3ccc(C)cc3)cc2)CC1	17.8µM*	.	.
Cc1ccc(C2(O)CN(c3ccccc3C)C3=[N+]2CCS3)cc1 (configuration not stated)	20µM*	15.9	-1.3%
COc1cc(CNC2CCCCC2OC)cc(OC)c1 (configuration not stated)	-4.2%	.	.
Cc1ccc(CC(=O)Nc2cccc([N+](=O)[O-])c2)cc1	-5.4%	.	.
CC(C)(C)n1nnnc1C(c1cccnc1)N1CCN(c2cccc(C(F)(F)F)c2)CC1 (configuration not stated)	?	?	-6.3%
CCN(CC)C[C@@H]1CCCCN1CC(=O)N1c2ccccc2C(=O)Nc2cccnc21	7.9%	.	-1.7%
COc1c(OC)c2occc2c2oc(=O)ccc12	?	.	-25.5%
Cc1ccc(N2CCN(C(=O)c3ccccc3NC(=O)/C=C\C(=O)O)CC2)cc1	11.8%	21.3	-6.0%
O=C(CC1(O)C(=O)N(C/C=C/c2ccccc2)c2ccccc21)c1ccccn1 (configuration not stated)	0.794µM*	?	.
Cc1ccccc1Oc1cc(-n2ncc(Cl)c(Cl)c2=O)ncn1	1.58µM*	-86.5*	-16.7%
Cc1ccc(Cn2c(SCCN3CCOCC3)nc3c2c(=O)n(C)c(=O)n3C)cc1	-0.8%	-80.6*	.
Cc1c(C(=O)Nc2ccccc2)sc2nc[nH]c(=O)c12	3.9%	?	-20.2%
COc1ccc(CCNC(=O)CSc2ccc(-c3ccncc3)nn2)cc1	-3.7%	.	.
CCC1(C)N([O-])C(C)=C(c2ccccc2)[N+]1=O (configuration not stated)	5.9%	-88.3*	1.3%
C/C=C/Cn1c(N2CCCCCC2)nc2c1c(=O)[nH]c(=O)n2C	?	?	-17.5%
COc1ccc(CN(C)C2CCCCC2)cc1	-0.5%	12.7	-10.8%
COC(=O)c1ccc(SCC(=O)NC2CCCCC2)c([N+](=O)[O-])c1	?	3.0	-16.4%
CC(=O)OC[C@@H]1O[C@H](C/C=N\OC[C@@H](C)[C@H](OCc2ccccc2)C(C)C)C=C[C@@H]1OC(C)=O	3.8%[13.5 µM]	.	.
SMILES	ALDH1A1 inh	PNC inhibitor	HPGD block
O=C(C1CCC(CNS(=O)(=O)c2cccc3nsnc23)CC1)N1CCN(c2ccccn2)CC1 (configuration not stated)	-3.9%	.	.
C(=N/Nc1ccccn1)/c1cccnc1	2.4%[13.5 µM]	.	-1.2%
COC(=O)C1=C(C)NC(C)=C(C(=O)OCCN(C)Cc2ccccc2)C1c1cccc([N+](=O)[O-])c1 (configuration not stated)	-11.3%	21.0	-18.5%
NCCc1nnc(SCc2c(F)cccc2Cl)o1	?	-103.2*	-28.3%
NCCC(O)(P(=O)(O)O)P(=O)(O)O	-5.2%	.	-9.6%
C=CC[C@@H]1C=C[C@H](O/N=C(\C)CCN2CCc3nc(-c4ccccc4)c(-c4ccccc4)cc3C2)[C@H](CO)O1	14.7%[13.5 µM]	.	.
CCCCN(C)C(=O)c1nc2ccccn2c1CN1CCN(C(=O)c2cccs2)CC1	6.31µM*	.	.
CC(C)C[C@@H](CC(=O)N[C@H](CC(=O)N[C@@H]1CCCC[C@H]1C(=O)N[C@H](CC(=O)N[C@@H](CCC(=O)O)CC(=O)O)Cc1c[nH]c2ccccc12)C(C)C)NC(=O)[C@@H]1CNCC[C@H]1N	-15.5%	.	-6.7%
CCC(=O)N1CCc2cc(S(=O)(=O)CCC(=O)Nc3ccc(C)cn3)ccc21	2.3%	.	.
CCOC(=O)C(Cc1ccc(OC)c([N+](=O)[O-])c1)NC(=O)CCC(=O)Nc1ccc(OC)cc1 (configuration not stated)	4.47µM*	.	.
O=C(NCCc1ccccc1)c1nc(-c2cccs2)no1	-5.1%	.	.
CC(C)CCNC(=O)CN(C(=O)CCC(=O)Nc1ccccn1)c1ccc(F)c(Cl)c1	-3.8%	.	.

Screens from PubChem BioAssay.
